Compound activity from PubChem BioAssay.
Hsp90 Hop PPI: changes Hsp90-Hop TPR2A binding signal, up or down. AlphaScreen TPR2A-His6 binding biotin-Hsp90 C-terminal peptide. Potency, µM (series often up to 57 µM), inactives show top-dose activity change, negative = inhibition. 71,000 compounds, 0.44% hits. AID 595; active means well fitted curve in either direction with a large enough effect; inconclusive means small, poorly fitted or top-dose-only effect, or another doubt; further: potency means the concentration at half of the fitted maximal effect; on the % scale 0 is the no-effect control and ±100 the full control effect
Pol III holo inh: blocks replication by bacterial DNA polymerase III holoenzyme; 71,000 compounds, 0.25% hits; reconstituted DNA polymerase III holoenzyme replication, biochemical; Potency, µM (doses to about 57.1 µM), without a hit: top-dose activity change, negative = inhibition; further: potency means the concentration at half of the fitted maximal effect; on the % scale 0 is the no-effect control and ±100 the full control effect
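Reconstituted *E. coli* holoenzyme (0.35 nM Pol III, 1 nM beta, 154 nM SSB, 2 nM primase) was preincubated with compound for 15 min at RT. Synthesis on 1.4 nM ssM13Gori ran 35 min, then was stopped with PicoGreen/EDTA and read as dsDNA fluorescence.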
Tau filament bind: binds recombinant human tau filaments; recombinant tau filaments, thioflavin S fluorescence, 15 h; filaments grown with octadecylsulfate alongside compound; P10636; Potency, µM (doses to about 57.1 µM), for inactives: at the top dose activity change, negative = inhibition; 71,000 compounds, 2% hits;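 further: potency means the concentration at half of the fitted maximal effect; on the % scale 0 is the no-effect control and ±100 the full control effect; actives lower thioflavin S fluorescence by blocking filaments or displacing dye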
Target sequence (P10636 whole entry, looked up): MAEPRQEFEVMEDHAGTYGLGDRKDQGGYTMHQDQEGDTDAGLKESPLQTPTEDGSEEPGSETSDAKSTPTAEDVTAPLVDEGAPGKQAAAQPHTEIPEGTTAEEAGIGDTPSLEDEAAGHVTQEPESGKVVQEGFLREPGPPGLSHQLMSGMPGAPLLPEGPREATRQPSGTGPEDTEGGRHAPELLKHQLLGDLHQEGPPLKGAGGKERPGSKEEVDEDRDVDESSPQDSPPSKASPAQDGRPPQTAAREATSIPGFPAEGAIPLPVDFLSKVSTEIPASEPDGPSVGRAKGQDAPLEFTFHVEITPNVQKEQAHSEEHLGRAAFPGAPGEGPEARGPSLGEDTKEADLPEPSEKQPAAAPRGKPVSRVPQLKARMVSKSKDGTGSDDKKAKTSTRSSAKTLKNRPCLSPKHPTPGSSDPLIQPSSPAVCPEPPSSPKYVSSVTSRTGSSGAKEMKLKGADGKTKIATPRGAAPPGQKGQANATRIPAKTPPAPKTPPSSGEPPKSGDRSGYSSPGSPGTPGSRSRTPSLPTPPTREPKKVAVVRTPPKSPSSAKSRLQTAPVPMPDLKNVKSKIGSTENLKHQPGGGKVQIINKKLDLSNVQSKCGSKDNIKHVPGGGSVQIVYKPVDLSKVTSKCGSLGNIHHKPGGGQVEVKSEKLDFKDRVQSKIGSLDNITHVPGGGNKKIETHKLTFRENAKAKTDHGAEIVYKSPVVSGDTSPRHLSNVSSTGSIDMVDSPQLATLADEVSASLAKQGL
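His-tagged recombinant human tau (exons 2, 3, 10; 1 uM final) fibrillized with 30 uM sodium octadecylsulfate, 15 h at 37 C, in pH 7.4 HEPES buffer with 10 uM thioflavine S and 5 mM DTT. Reduced ThS fluorescence (450/510 nm) marks activity.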
ALOX15 inhib: inhibitors of human 15-lipoxygenase (ALOX15) | P16050 | purified 15hLO-1, xylenol orange hydroperoxide absorbance | Potency, µM (doses to about 57.1 µM), for the others: top-dose activity change, negative = inhibition, hits mostly inhibitors | 74,000 compounds, 1.4% hits | AID 887; further: potency means the concentration at half of the fitted maximal effect; on the % scale 0 is the no-effect control and ±100 the full control effect; nearly all actives have a fitted effect of over 55% in size
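Quantitative HTS in 25 mM Hepes pH 7.5 containing 0.01% Triton X-100: human 15hLO-1 at 40 nM, arachidonic acid at 50 uM, 6 min turnover. Product quantified via ferrous oxidation/xylenol orange, 573:405 nm absorbance ratio.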
TsaE inh: displaces an ADP probe from E. coli YjeE (TsaE); P0AF67; purified YjeE enzyme, qHTS inhibition assay; Potency, µM; 71,000 compounds, 0.05% hits; AID 605
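Purified YjeE (10 uM) with BODIPY Texas Red-labeled ADP probe (2 uM); compounds pin-transferred, 15 min at room temperature. Binding inhibition read as decreased fluorescence polarization; ADP titration as control.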
An asterisk follows results filed as active; i = inactive; ? = inconclusive; · = no result shown; ! = a repeat was not active; [ ] = remark or other dose. Shown are actives, neighbours in structure and some others; about 3.3% of the full set was active somewhere. Unless noted, the call rests on the fitted dose curve; in most records, active means well fitted curve in the direction sought with a large enough effect; inconclusive means small, poorly fitted or top-dose-only effect, or another doubt; inactive means no such curve, though single readings can be large; an effect the other way counts as inactive or inconclusive.

SMILES	Hsp90 Hop PPI	Pol III holo inh	Tau filament bind	ALOX15 inhib	TsaE inh
CCCCCOc1ccc(N2C(=O)CC(N(O)c3ccccc3)C2=O)cc1 (stereo not drawn)	-2.6%	-3.6%	12.6µM*	-5.0%	i
COC(=O)c1ccc2c(c1)SC1=C(CCCC1=O)N2	-9.4%	-2.0%	15.8µM*	15.8µM*	i
CCOC(=O)Cc1nnc2c(Nc3ccc(Cl)cc3)nc3nonc3n12	-4.9%	-3.2%	15.8µM*	-11.1%	i
N=c1c2c(-c3ccccc3)c(-c3ccccc3)n(Cc3ccco3)c2ncn1Cc1ccco1	?	-7.7%	i	25.1µM*	?
COc1cccc(-c2cncnc2NCc2cccnc2)c1	-11.0%	-8.5%	-1.1%	15.8µM*	i
C=CCN1C(=O)CSC1=Nc1cccc(O)c1	1.1%	-2.6%	6.4%	3.1%	i
O=C(CSc1n[nH]c(-c2ccccc2)n1)c1ccc(O)c(O)c1	-7.3%	-11.4%	-4.2%	5.01µM*	i
C=C1C(=O)O[C@H]2C[C@@]3(C)CCCC(=C)[C@@H]3C[C@H]12	-4.1%	-0.7%	-9.6%	·	i
CN1CCN(Cc2c(C#N)c3ccccc3n2C)CC1	-1.2%	-6.9%	10.9%	0.2%	i
Cc1noc(C)c1-c1nc(Nc2ccncc2)c2ccccc2n1	-10.0%	0.3%	9.8%	?	i
CO[C@H]1COC(=O)C/C=C\[C@H](C)[C@@H](OC)COC(=O)[C@@H](C)NC(=O)C/C=C\[C@@H]1C	·	·	·	6.5%[11.4 µM]	·
CC(=O)c1cccc(NC(=O)CN(c2ccc(C)cc2)S(=O)(=O)c2cccc3nonc23)c1	-11.0%	0.7%	3.98µM*	-6.0%	i
Fc1ccc(Nc2ncncc2-c2ccoc2)cc1	-2.9%	-4.6%	16.9%	-5.4%	i
CCCC[S@@](=N)(=O)CC[C@@H](N)C(=O)O	-10.7%	-6.1%	7.6%	-5.4%	i
C=CCC1(O)C=CCC2C3C4C(OC(C)(C)C)C2C1C34 (stereo not drawn)	·	·	·	4.9%[11.4 µM]	·
O=C1CCCC(O)=C1C(C#Cc1ccccc1)C1=C(O)CCCC1=O	0.1%	-0.7%	-9.7%	7.94µM*	i
Cc1ccc(NCN2C(=O)C3C4C=CC(C4)C3C2=O)cc1 (stereo not drawn)	-3.0%[11 µM]	-5.1%[11.4 µM]	13.2%[11.4 µM]	4.2%[11.4 µM]	i
CC(C)(C)N1C(=O)[C@H]2[C@H]3[C@H](O)[C@H](O)C/C(=N/OC[C@@H](O)COCc4ccco4)[C@H]3CC[C@@H]2C1=O	·	·	·	5.1%[11.4 µM]	·
O=C(O)c1cc(NCc2ccccc2C(F)(F)F)ccc1N1CCOCC1	-0.1%	-1.1%	-3.1%	15.7%	i
CS(=O)(=O)NCCC1=CCCCC1	-3.3%	-0.8%	-12.0%	20µM*	i
CCOC(=O)N1CCN(C(=O)Nc2ccc(Cl)cc2)CC1	-3.9%	0.2%	-11.6%	-1.9%	i
COC(=O)C/C=C\[C@@H](C)[C@@H](/C=N\OC[C@@H](C)[C@H](OCc1ccccc1)C(C)C)OC	·	·	·	5.3%[11.4 µM]	·
Cc1cc(OCc2ccc(F)cc2)nc(-c2ccccc2O)n1	25.1µM*	0.0%	16.6%	-2.3%	i
CC(=O)OC[C@H]1O[C@@H](O/N=C(\C)CCN2CCCCc3nc(C)c(C)cc32)[C@H](OC(C)=O)[C@@H](OC(C)=O)[C@H]1OC(C)=O	·	·	·	0.7%[11.4 µM]	·
CCN1CCN(c2cc(C)c3cc(NC(=O)c4ccncc4)ccc3n2)CC1	-4.5%	-5.9%	15.8µM*	-7.3%	i
SMILES	Hsp90 Hop PPI	Pol III holo inh	Tau filament bind	ALOX15 inhib	TsaE inh
CC(C)N=C=NC(C)C	1.9%	-2.8%	-1.0%	1.1%	i
Fc1ccc(-n2[nH]nnc2=S)cc1N1CCCC1	-7.3%	0.0%	-16.6%	25.1µM*	i
O=C(O)C1CCCN1S(=O)(=O)c1cccc2cccnc12 (stereo not drawn)	-0.6%	-4.7%	-3.0%	9.8%	i
COc1ccc2nc3sc(C(=O)NCc4cccs4)c(N)c3cc2c1	-6.9%	-9.7%	?	20µM*	i
O=C1[C@H]2[C@H]3[C@H](O)[C@H](O)C/C(=N/OC[C@@H](O)COCc4ccco4)[C@H]3CC[C@@H]2C(=O)N1Cc1ccc2c(c1)OCO2	·	·	·	3.7%[11.4 µM]	·
CCOC(=O)N1CCN(C(=O)c2ccccc2-c2ccccc2)CC1	-0.1%	-1.3%	-5.7%	7.2%	i
C[C@@H](Cc1ccccc1)Nc1ncnc2c1ncn2[C@@H]1O[C@@H](CO)[C@H](O)[C@@H]1O	-14.6%	-10.7%	-8.8%	-22.7%	i
c1ccc(-c2csc(-c3nc4ccccc4[nH]3)n2)cc1	·	·	·	7.94µM*	·
O=c1cc(-c2ccccc2)oc2c(O)c(O)ccc12	·	·	·	5.01µM*	·
Cc1ccc(NC(=O)NC2=N/C(=C(/C#N)C(=O)N3CCCC3)c3ccccc32)cc1	-11.4%	-0.4%	5.01µM*	2.7%	i
CCOC(=O)c1cnc2c(C#N)c(C)nn2c1C	-14.2%	6.3%	-3.6%	9.1%	i
OC[C@@H]1O[C@H](O)[C@@H](Cl)[C@H](O)[C@@H]1O	1.3%	-4.6%	-0.4%	5.9%	i
Cc1ccc(CNc2ccc(O)cc2)cc1	?	-14.1%	10µM*	?	i
C=CCOC(=O)C(C(=O)CC)C(NC(=O)OC)c1ccc(F)cc1 (stereo not drawn)	·	·	·	1.1%[11.4 µM]	·
C=CCN1C(=O)CS/C1=C(\C#N)S(=O)(=O)c1ccc(C)cc1	?	-0.2%	15.8µM*	-18.4%	i
CCOC(=O)Nc1ccc2c(c1)N(C(=O)OC)c1ccccc1CC2	?	4.7%	-15.2%	6.1%	i
O=C1[C@H]2[C@H]3[C@H](O)[C@H](O)C/C(=N/OC[C@@H](O)COCc4ccco4)[C@@H]3CC[C@@H]2C(=O)N1Cc1ccc2c(c1)OCO2	·	·	·	-4.9%[11.4 µM]	·
CCCSc1nnc2nc3c(nn12)c1ccccc1n3C	-26.6%	-9.3%	15.8µM*	5.2%	i
CN(C)CCOc1nc(-c2ccccc2)nc2c1oc1ccccc12	-7.7%	25.1µM*	64.5%	13.8%	i
CC1=C(CCC(=O)O)c2cc3nc(cc4[nH]c(cc5[nH]c(cc1n2)c(C)c5C(C)O)c(C)c4C(C)O)C(C)=C3CCC(=O)O (stereo not drawn)	·	·	·	-14.0%	·
COc1ccccc1NS(=O)(=O)c1cc(C(=O)O)ccc1F	·	·	·	-2.0%	·
CC(=O)Oc1ccc(/C=C\C(=O)C[C@@H]2O[C@@H](Oc3cc(OC(C)=O)c4c(c3)O[C@@H](c3ccc(OC(C)=O)cc3)CC4=O)[C@H](OC(C)=O)[C@H](OC(C)=O)[C@@H]2OC(C)=O)cc1	3.1%	-4.0%	?	·	i
COC(=O)c1cc(CSc2nnc(-c3ccccc3)c(-c3ccccc3)n2)oc1C	-1.5%	-3.1%	15.8µM*	9.1%	i
CC(=O)N1CCN(c2ccc(NCc3ccc(C)cc3)cc2)CC1	-22.2%	-0.6%	?	12.6µM*	i
O=C(O)[C@H](Cc1ccccc1)N1Cc2ccccc2C1=O	-0.4%	-5.9%	-9.0%	?	i
O=C(O[C@@H]1Cc2c(O)cc(O)cc2OC1c1ccc(O)c(O)c1)c1cc(O)c(O)c(O)c1 (stereo partly drawn)	·	·	·	6.31µM*	·
